Inconclusive results are not listed. Calls of active or inactive are those of the source. The calls were made as follows, unless noted: active = hit-call score of the fitted dose curve at least 0.9, where 1 is the maximum; inactive = score below 0.9.
Key:
[1] = ATG_M_32_TRANS: Attagene TRANS-FACTORIAL HepG2 Assay for M32 Transcription Factor (Internal Marker) (AID 2282984; active = hit-call score of the fitted dose curve at least 0.9, where 1 is the maximum;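 also: transcript level of a background control reporter unit measured by RT-PCR and capillary electrophoresis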); details: HepG2 Attagene TRANS M32 internal marker reporter
Summary of the method: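 Measures reporter mRNA induction in human HepG2 liver cells after 24 h chemical treatment. Transcripts from transiently transfected GAL4-UAS reporter units are amplified, fluorescently labelled and sized by capillary electrophoresis; gain of signal relative to DMSO.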

[2] = molecular target: Transcriptional activator Myb (Homo sapiens) (UniProt P10242); assay: ATG_Myb_CIS: Attagene CIS-FACTORIAL HepG2 Assay for human Myeloblastosis (Myb) Proto-Oncogene Transcription Factor (AID 2282986); details: HepG2 Attagene CIS-FACTORIAL Myb reporter transcription; actives raise or lower the signal
Transcriptional activator Myb (Homo sapiens), sequence (P10242 whole entry, looked up): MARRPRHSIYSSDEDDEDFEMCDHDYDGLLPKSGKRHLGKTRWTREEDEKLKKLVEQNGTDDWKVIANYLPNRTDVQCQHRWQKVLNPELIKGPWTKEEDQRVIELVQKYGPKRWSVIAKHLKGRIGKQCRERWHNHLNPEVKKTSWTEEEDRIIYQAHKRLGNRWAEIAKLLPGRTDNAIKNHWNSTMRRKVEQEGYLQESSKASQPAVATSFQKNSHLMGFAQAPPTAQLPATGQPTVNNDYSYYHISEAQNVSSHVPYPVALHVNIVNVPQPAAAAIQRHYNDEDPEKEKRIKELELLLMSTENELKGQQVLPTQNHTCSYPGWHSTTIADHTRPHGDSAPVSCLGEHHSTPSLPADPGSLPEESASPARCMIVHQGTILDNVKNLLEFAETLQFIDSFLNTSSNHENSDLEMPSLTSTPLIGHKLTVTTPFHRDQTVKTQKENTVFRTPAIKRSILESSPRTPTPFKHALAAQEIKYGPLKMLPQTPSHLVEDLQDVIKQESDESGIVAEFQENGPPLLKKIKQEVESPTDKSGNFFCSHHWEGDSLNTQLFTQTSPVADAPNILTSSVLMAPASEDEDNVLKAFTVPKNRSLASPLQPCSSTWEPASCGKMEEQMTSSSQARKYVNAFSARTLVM
Summary of the method: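 HepG2 cells were transiently transfected with cis-regulated multiple reporter transcription units reflecting endogenous Myb activity, then exposed to compound for 24 hours. Reporter mRNA was measured by RT-PCR with capillary electrophoresis; bidirectional fitting versus DMSO baseline.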

[3] = molecular target: Nuclear respiratory factor 1 (Homo sapiens) (UniProt Q16656); assay: ATG_NRF1_CIS: Attagene CIS-FACTORIAL HepG2 Assay for human Nuclear Respiratory Factor 1 (NRF1) Orphan Gene (AID 2282987); details: HepG2 NRF1 cis-element reporter, Attagene multiplex; actives raise or lower the signal
Nuclear respiratory factor 1 (Homo sapiens), sequence (Q16656 whole entry, looked up): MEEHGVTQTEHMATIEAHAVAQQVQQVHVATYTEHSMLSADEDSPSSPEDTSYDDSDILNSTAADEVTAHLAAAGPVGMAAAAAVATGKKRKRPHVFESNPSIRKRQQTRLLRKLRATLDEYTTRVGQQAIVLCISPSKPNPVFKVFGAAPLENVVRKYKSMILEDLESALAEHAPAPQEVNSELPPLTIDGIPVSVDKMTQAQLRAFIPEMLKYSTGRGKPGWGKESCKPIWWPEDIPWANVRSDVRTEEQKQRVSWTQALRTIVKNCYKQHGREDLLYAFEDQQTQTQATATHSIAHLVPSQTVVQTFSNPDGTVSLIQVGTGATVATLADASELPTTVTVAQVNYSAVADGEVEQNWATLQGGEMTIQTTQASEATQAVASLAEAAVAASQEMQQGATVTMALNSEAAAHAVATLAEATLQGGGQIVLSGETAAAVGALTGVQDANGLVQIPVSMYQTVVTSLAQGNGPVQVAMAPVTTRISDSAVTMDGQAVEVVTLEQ
Summary of the method: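 HepG2 cells transiently transfected with multiple reporter transcription units under cis-regulatory promoter control, so endogenous transcription-factor activity is read. After 24 h compound exposure, reporter mRNA quantified by RT-PCR, fluorescent labelling, HpaI digestion and capillary electrophoresis; bidirectional fitting versus DMSO.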

[4] = ATG_NFI_CIS: Attagene CIS-FACTORIAL HepG2 Assay for human Nuclear Factor I (NFI) (AID 2282989); details: HepG2 cis-regulatory reporter, NFI response element transcription; actives raise or lower the signal
Summary of the method: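 HepG2 cells transiently transfected with cis-element-driven multiplexed reporter transcription units, dosed for 24 h. Reporter mRNA quantified by RT-PCR, fluorescent labelling, HpaI digestion and capillary electrophoresis; bidirectional fit versus DMSO baseline.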

[5] = molecular target: Myc proto-oncogene protein (Homo sapiens) (UniProt P01106); assay: ATG_Myc_CIS: Attagene CIS-FACTORIAL HepG2 Assay for human Myelocytomatosis (Myc) Proto-Oncogene Transcription Factor (AID 2282990); details: HepG2, Attagene cis-reporter transcription factor activity; actives raise or lower the signal
Myc proto-oncogene protein (Homo sapiens), sequence (P01106 whole entry, looked up, the tested form may be a part): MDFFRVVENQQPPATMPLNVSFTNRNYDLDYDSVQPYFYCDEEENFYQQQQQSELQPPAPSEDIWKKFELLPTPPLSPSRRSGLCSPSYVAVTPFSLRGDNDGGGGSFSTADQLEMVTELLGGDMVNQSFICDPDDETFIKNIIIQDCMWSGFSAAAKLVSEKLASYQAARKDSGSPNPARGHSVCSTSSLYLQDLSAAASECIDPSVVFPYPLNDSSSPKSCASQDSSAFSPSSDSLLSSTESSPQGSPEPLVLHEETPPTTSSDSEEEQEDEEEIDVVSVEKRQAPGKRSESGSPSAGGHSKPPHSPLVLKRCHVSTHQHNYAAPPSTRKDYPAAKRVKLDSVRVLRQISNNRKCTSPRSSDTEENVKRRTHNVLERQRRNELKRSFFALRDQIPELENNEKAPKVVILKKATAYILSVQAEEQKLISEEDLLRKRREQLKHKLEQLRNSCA
Summary of the method: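 After 24 h chemical treatment of HepG2 cells carrying multiplexed cis-regulated reporter constructs, reporter transcripts quantified by RT-PCR and capillary electrophoresis of fluorescent fragments. Gain or loss fitted against DMSO baseline.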

[6] = ATG_NF_kB_CIS: Attagene CIS-FACTORIAL HepG2 Assay for human Nuclear Factor Kappa B (NF-kB) (AID 2282991); details: HepG2 Attagene cis-factorial NF-kB reporter mRNA; actives raise or lower the signal
Summary of the method: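 HepG2 cells transiently transfected with multiplexed cis-element reporter units measuring endogenous transcription factor activity; reporter mRNA read 24 h after dosing by RT-PCR, fluorescent labelling, HpaI digestion and capillary electrophoresis. Bidirectional fit against DMSO baseline.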

[7] = ATG_NRF2_ARE_CIS: Attagene CIS-FACTORIAL HepG2 Assay for human Nuclear Factor Erythroid 2 Related Factor 2 (NFR2) response to Antioxidant Response Elements (ARE) (AID 2282992); details: HepG2 Attagene ARE/NRF2 reporter, transcription factor activity; actives raise or lower the signal;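 as to AC50: reporter mRNA level measured by RT-PCR and capillary electrophoresis fluorescence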
Summary of the method: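 Transient MRTU transfection of HepG2; 24 h compound exposure; TriZol RNA, RT with oligo(dT), PCR, 6-FAM primer extension, HpaI cut, CE. Bidirectional fit vs DMSO.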

[8] = ATG_Oct_MLP_CIS: Attagene CIS-FACTORIAL HepG2 Assay for human Octamer-Binding Transcription Factor (Oct) (AID 2282993); details: HepG2 Attagene cis-factorial Oct reporter, mRNA; actives raise or lower the signal
Summary of the method: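 HepG2 cells transiently transfected with cis-promoter-driven multiplexed reporter transcription units, dosed for 24 h. Reporter mRNA quantified by RT-PCR, fluorescent labelling, HpaI digestion and capillary electrophoresis; bidirectional fits versus DMSO baseline.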

[9] = molecular target: Cellular tumor antigen p53 (Homo sapiens) (UniProt P04637); assay: ATG_p53_CIS: Attagene CIS-FACTORIAL HepG2 Assay for human p53 Transcription Factor (AID 2282994); details: HepG2 p53 cis-element reporter, Attagene mRNA; actives raise or lower the signal
Cellular tumor antigen p53 (Homo sapiens), sequence (P04637 whole entry, looked up): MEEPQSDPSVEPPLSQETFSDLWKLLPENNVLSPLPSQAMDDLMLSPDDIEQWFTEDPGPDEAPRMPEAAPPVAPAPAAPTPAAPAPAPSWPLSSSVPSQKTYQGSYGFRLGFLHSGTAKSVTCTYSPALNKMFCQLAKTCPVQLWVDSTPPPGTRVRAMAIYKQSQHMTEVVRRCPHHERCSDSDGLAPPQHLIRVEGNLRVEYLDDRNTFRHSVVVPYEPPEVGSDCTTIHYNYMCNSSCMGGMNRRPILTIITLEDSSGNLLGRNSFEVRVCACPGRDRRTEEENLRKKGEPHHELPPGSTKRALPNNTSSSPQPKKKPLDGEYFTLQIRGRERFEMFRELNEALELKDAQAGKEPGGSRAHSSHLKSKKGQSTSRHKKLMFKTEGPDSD
Summary of the method: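 HepG2, transient MRTU transfection (cis promoter elements, endogenous TFs); 24 h dosing; RNA isolation, RT-PCR, 6-FAM primer extension, HpaI digest, CE fluorescence; bidirectional fit vs DMSO.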

[10] = BSK_3C_TissueFactor: BioMAP Diversity Plus: 3C Assay for Tissue Factor Biomarker Activity (AID 2282997); details: BioMAP 3C HUVEC, tissue factor biomarker readout; actives raise or lower the signal
Summary of the method: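 Dosing of human umbilical vein endothelial cells preceded a 24 h incubation. Tissue Factor was then read by ELISA, with increases and decreases both scored relative to DMSO controls.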

[11] = BSK_3C_uPAR: BioMAP Diversity Plus: 3C Assay for Urokinase-type plasminogen activator receptor (uPAR) Biomarker Activity (AID 2282998); details: BioMAP 3C HUVEC, uPAR biomarker ELISA; actives raise or lower the signal
Summary of the method: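 Human umbilical vein endothelial primary cells were exposed to test chemical for 24 h. Cell-surface uPAR was then quantified by ELISA, and responses were fitted bidirectionally against DMSO as negative control and baseline.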

[12] = BSK_3C_VCAM1: BioMAP Diversity Plus: 3C Assay for Vascular cell adhesion molecule 1 (VCAM1) Biomarker Activity (AID 2282999); details: BioMAP 3C HUVEC, VCAM1 ELISA, cytokine-stimulated; actives raise or lower the signal
Summary of the method: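 Endothelial cells from human umbilical vein are treated with test chemical. At 24 h, VCAM-1 is measured by ELISA, and responses in either direction are fitted relative to DMSO.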

[13] = BSK_4H_Eotaxin3: BioMAP Diversity Plus: 4H Assay for Eotaxin 3 Biomarker Activity (AID 2283000); details: primary human endothelial cells (HUVEC); actives raise or lower the signal;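 also: CCL26 protein level quantified by ELISA in parallel with SRB cytotoxicity check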
Summary of the method: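 Human umbilical vein endothelial cells (BSK_4H system) dosed with test chemical; Eotaxin-3 (CCL26) measured by ELISA 24 h after dosing. Bidirectional curve fitting relative to DMSO negative control as baseline.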

[14] = molecular target: human Peroxisome Proliferator-activated Receptor delta (PPARd), PPARD (gene 5467) (UniProt Q03181); assay: ATG_PPARd_TRANS: Attagene TRANS-FACTORIAL HepG2 Assay for human Peroxisome Proliferator-activated Receptor delta (PPARd) (AID 2283002; active = hit-call score of the fitted dose curve at least 0.9, where 1 is the maximum)
human Peroxisome Proliferator-activated Receptor delta (PPARd), PPARD (gene 5467), sequence (Q03181 whole entry, looked up, the tested form may be a part): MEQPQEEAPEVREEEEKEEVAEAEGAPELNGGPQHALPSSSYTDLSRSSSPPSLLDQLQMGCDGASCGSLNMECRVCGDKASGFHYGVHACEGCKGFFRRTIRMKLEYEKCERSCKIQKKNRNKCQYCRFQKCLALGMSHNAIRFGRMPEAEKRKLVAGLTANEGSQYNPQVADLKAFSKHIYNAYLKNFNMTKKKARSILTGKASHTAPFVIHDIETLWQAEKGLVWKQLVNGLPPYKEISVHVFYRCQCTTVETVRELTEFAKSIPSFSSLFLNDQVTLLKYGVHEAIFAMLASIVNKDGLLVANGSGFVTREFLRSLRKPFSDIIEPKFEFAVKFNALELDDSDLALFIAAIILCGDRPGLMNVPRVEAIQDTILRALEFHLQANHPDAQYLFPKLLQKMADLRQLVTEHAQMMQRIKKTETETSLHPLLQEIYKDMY
Summary of the method: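 Read-out is induced reporter mRNA, quantified by RT-PCR with fluorescent labelling and capillary electrophoresis after 24 h dosing. Cells are HepG2 transiently carrying multiple GAL4-UAS reporter units driven by exogenous NR-GAL4 chimeras; DMSO serves as baseline.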

[15] = read-out: Intercellular Adhesion Molecule 1 (ICAM1), ICAM1 (gene 3383); assay: BSK_3C_ICAM1: BioMAP Diversity Plus: 3C Assay for Intercellular Adhesion Molecule 1 (ICAM1) Biomarker Activity (AID 2283003); details: primary human endothelial cells (HUVEC); actives raise or lower the signal
Summary of the method: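 ICAM-1 levels measured by ELISA after HUVEC cultures in the 3C system had been dosed for 24 h. Gain or loss of signal relative to DMSO was fitted in both directions.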

[16] = ATG_M_06_TRANS: Attagene TRANS-FACTORIAL HepG2 Assay for M06 Transcription Factor (Internal Marker) (AID 2282983; active = hit-call score of the fitted dose curve at least 0.9, where 1 is the maximum;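 also: reporter transcript level by RT-PCR then capillary electrophoresis fluorescence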); details: HepG2 Attagene TRANS M06 internal marker reporter
Summary of the method: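 Cells: HepG2, transient multi-reporter transfection. Exposure: 24 h. Detection: RT-PCR, 6-FAM labelling, HpaI digestion (2 h, 37 °C), capillary electrophoresis. Baseline: DMSO.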

[17] = molecular target: Nuclear receptor subfamily 4 group A member 2 (Homo sapiens) (UniProt P43354); assay: ATG_NURR1_TRANS: Attagene TRANS-FACTORIAL HepG2 Assay for human Nuclear Receptor Related Protein 1 (NURR1) (AID 2282985; active = hit-call score of the fitted dose curve at least 0.9, where 1 is the maximum); details: HepG2 Attagene TRANS reporter, mRNA readout
Nuclear receptor subfamily 4 group A member 2 (Homo sapiens), sequence (P43354 whole entry, looked up, the tested form may be a part): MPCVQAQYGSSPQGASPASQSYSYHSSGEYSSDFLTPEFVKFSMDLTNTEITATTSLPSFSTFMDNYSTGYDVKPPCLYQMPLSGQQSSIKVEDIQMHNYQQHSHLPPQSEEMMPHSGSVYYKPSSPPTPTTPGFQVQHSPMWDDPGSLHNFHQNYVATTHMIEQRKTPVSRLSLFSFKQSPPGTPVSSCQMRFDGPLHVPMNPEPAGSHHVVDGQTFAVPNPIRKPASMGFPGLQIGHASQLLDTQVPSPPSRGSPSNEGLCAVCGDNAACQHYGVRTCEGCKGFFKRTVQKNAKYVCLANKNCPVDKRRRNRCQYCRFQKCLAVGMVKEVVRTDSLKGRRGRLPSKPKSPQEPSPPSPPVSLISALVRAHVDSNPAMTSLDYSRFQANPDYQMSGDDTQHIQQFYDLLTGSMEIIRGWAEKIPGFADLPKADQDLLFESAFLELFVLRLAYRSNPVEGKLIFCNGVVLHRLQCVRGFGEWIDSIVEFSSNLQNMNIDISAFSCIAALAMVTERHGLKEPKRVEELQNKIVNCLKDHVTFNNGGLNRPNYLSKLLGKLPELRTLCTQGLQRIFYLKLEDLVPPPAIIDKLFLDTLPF
Summary of the method: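 Transient transfection of HepG2, human liver cells, with multiple GAL4-UAS reporter transcription units. Cells dosed 24 h, RNA isolated, reverse-transcribed, PCR-amplified, FAM-labelled, HpaI-digested, sized by capillary electrophoresis. DMSO served as negative control.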

[18] = molecular target: human Peroxisome Proliferator-activated Receptor alpha (PPARa), PPARA (gene 5465) (UniProt Q07869); assay: ATG_PPARa_TRANS: Attagene TRANS-FACTORIAL HepG2 Assay for human Peroxisome Proliferator-activated Receptor alpha (PPARa) (AID 2283001; active = hit-call score of the fitted dose curve at least 0.9, where 1 is the maximum)
human Peroxisome Proliferator-activated Receptor alpha (PPARa), PPARA (gene 5465), sequence (Q07869 whole entry, looked up, the tested form may be a part): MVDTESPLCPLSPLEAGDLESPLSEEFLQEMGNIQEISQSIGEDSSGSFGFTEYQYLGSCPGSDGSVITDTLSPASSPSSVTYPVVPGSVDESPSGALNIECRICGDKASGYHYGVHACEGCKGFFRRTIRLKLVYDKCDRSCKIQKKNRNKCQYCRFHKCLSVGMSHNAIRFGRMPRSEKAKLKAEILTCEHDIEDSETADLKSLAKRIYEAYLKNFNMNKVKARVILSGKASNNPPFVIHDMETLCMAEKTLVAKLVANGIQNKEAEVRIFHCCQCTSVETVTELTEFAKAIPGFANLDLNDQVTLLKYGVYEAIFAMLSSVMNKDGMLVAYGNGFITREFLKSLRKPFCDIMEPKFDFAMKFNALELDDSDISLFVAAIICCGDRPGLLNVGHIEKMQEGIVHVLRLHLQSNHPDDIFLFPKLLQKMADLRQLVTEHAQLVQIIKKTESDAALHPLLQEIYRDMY
Summary of the method: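 Read-out is fluorescence of reporter cDNA fragments resolved by capillary electrophoresis after RT-PCR. Human HepG2 liver cells carried transfected PPARa-Gal4 chimera and GAL4-UAS reporter units, treated 24 h; activity scored as increase over DMSO.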

[19] = molecular target: human Retinoic Acid Receptor beta (RARb), RARB (gene 5915) (UniProt P10826); assay: ATG_RARb_TRANS: Attagene TRANS-FACTORIAL HepG2 Assay for human Retinoic Acid Receptor beta (AID 2283004; active = hit-call score of the fitted dose curve at least 0.9, where 1 is the maximum)
human Retinoic Acid Receptor beta (RARb), RARB (gene 5915), sequence (P10826 whole entry, looked up, the tested form may be a part): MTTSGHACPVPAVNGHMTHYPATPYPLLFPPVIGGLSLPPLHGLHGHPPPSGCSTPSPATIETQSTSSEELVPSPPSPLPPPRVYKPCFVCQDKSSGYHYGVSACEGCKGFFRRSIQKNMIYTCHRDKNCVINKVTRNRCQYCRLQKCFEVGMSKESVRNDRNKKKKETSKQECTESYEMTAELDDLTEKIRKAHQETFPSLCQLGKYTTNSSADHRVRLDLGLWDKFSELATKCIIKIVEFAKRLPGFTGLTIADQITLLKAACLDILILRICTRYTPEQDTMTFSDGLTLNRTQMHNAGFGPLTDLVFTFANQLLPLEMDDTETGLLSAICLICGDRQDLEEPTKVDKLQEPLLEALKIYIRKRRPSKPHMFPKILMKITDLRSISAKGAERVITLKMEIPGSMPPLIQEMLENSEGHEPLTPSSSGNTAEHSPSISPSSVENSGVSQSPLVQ
Summary of the method: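 Induction of reporter mRNA from a chimeric RARb-Gal4 construct was measured by RT-PCR, FAM labelling, HpaI digestion and capillary electrophoresis. Measurements followed 24 h compound treatment of transiently transfected human HepG2 liver cells, with DMSO as baseline.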

Measured: AC50

Cn1cc(-c2ccccc2)c(=O)c(-c2cccc(C(F)(F)F)c2)c1
active: [3] 100 µM | [6] 100 µM | [7] 44.2 µM
not listed: [16] | [17] | [18] | [19]
inactive: all other assays above

CCN(CC)N=O
not listed: [1] | [6] | [8] | [17] | [18] | [19]
inactive: all other assays above

Cc1ccc(N)cc1
not listed: [6] | [14] | [16] | [19]
inactive: all other assays above

CCCCCCCCCCCCCN1CC(C)OC(C)C1 (stereo unspecified)
active: [7] 47 µM
not listed: [1] | [6] | [18] | [19]
inactive: all other assays above

CS(=O)(=O)NC(=O)c1cc(Oc2ccc(C(F)(F)F)cc2Cl)ccc1[N+](=O)[O-]
active: [11] 28.6 µM
not listed: [6] | [8] | [14] | [16] | [17]
inactive: all other assays above

CCCCC(CC)COC(=O)c1ccc(C(=O)OCC(CC)CCCC)c(C(=O)OCC(CC)CCCC)c1 (stereo unspecified)
not listed: [1] | [6] | [14] | [18]
inactive: all other assays above

COC(=O)c1ccccc1N
not listed: [1] | [16] | [17] | [18] | [19]
inactive: all other assays above
